The test has as its target T1, GST-Dm-Relish (Drosophila melanogaster, UniProt Q94527 99-473).
T1 sequence: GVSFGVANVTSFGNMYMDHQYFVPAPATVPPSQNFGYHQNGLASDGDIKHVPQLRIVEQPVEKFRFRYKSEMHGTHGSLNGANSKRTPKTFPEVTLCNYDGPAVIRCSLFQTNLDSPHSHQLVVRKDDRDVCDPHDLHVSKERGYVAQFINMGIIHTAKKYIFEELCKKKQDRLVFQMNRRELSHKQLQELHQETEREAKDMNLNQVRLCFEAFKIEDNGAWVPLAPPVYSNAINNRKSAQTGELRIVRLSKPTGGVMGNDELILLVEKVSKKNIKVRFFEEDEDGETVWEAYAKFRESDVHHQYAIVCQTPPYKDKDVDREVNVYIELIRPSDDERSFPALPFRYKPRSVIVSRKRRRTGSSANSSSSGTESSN
Nature of the test: protein-binding microarray (PBM); PBM: ~300 nM protein, 6 mM HEPES pH 7.8, 80 mM KCl, 0.5 mM EDTA, 0.5 mM EGTA, 6% glycerol, 35 ng/ul poly-dIdC, 1% milk, 1 h, room temperature; Ap Aiptasia and Nv Nematostella (sea anemones) / Co Capsaspora / Aq Amphimedon (sponge) / Dm Drosophila / Hu human; RHD is the Rel homology domain; high values mean tight binding. The following applies: dsDNA, one strand shown.
As to “CCGATTAACATCAGTGAACCACATGATGTTAATCGGGTCTTGATTCGCTTGACGCTGCTG”, the binding signal is 5.69 z-score.

For “CCGATTAACATCAGAGTAATTCCTGATGTTAATCGGGTCTTGATTCGCTTGACGCTGCTG”, the binding signal came out at 2.26 z-score.

Sequence “CCGATTAACATCAGAAAATTACATGATGTTAATCGGGTCTTGATTCGCTTGACGCTGCTG” had a binding signal of 3.43 z-score.

In turn, “CCGATTAACATCAATGGATTTCCTGATGTTAATCGGGTCTTGATTCGCTTGACGCTGCTG” had a binding signal of 1.12 z-score.

Consider “CCGATTAACATCACGAAAAATCCTGATGTTAATCGGGTCTTGATTCGCTTGACGCTGCTG”, for which the binding signal worked out at 1.48 z-score.

On to “CCGATTAACATCAAATTTTCCACTGATGTTAATCGGGTCTTGATTCGCTTGACGCTGCTG”, for which the binding signal came out at 1.2 z-score.

Take “CCGATTAACATCACGTAAATCCATGATGTTAATCGGGTCTTGATTCGCTTGACGCTGCTG”: the binding signal turned out to be 1 z-score.

Consider “CCGATTAACATCAAATGTACTAATGATGTTAATCGGGTCTTGATTCGCTTGACGCTGCTG”, for which the binding signal stood at 1.5 z-score.

Consider “CCGATTAACATCAGGAATTTATATGATGTTAATCGGGTCTTGATTCGCTTGACGCTGCTG”, for which the binding signal worked out at 1 z-score.

“CCGATTAACATCAGGAATTACACTGATGTTAATCGGGTCTTGATTCGCTTGACGCTGCTG” yielded a binding signal of 3.55 z-score.

As to “CCGATTAACATCATTTACATTCGTGATGTTAATCGGGTCTTGATTCGCTTGACGCTGCTG”, the binding signal was 1.06 z-score.

The sequence “CCGATTAACATCAGCGTGACTTTTGATGTTAATCGGGTCTTGATTCGCTTGACGCTGCTG” registered a binding signal of 1.47 z-score.

In turn, “CCGATTAACATCACGGAATTCACTGATGTTAATCGGGTCTTGATTCGCTTGACGCTGCTG” gave a binding signal of 2.4 z-score.

In the case of “CCGATTAACATCAAAGGAAATTCTGATGTTAATCGGGTCTTGATTCGCTTGACGCTGCTG”, the binding signal was determined as 1.56 z-score.

In turn, “CCGATTAACATCACTGGAAATTCTGATGTTAATCGGGTCTTGATTCGCTTGACGCTGCTG” came in with a binding signal of 1.59 z-score.

As for “CCGATTAACATCAGTAATTTACATGATGTTAATCGGGTCTTGATTCGCTTGACGCTGCTG”, the binding signal worked out at 6.73 z-score.

On to “CCGATTAACATCAGGAATTCACATGATGTTAATCGGGTCTTGATTCGCTTGACGCTGCTG”, for which the binding signal was 5.7 z-score.

With “CCGATTAACATCAGGAAAAATACTGATGTTAATCGGGTCTTGATTCGCTTGACGCTGCTG”, the binding signal is 1.36 z-score.

Consider “CCGATTAACATCACAATACACGCTGATGTTAATCGGGTCTTGATTCGCTTGACGCTGCTG”, for which the binding signal came to 1.05 z-score.

With “CCGATTAACATCAAGTGAATTCCTGATGTTAATCGGGTCTTGATTCGCTTGACGCTGCTG”, the binding signal is 3.49 z-score.

“CCGATTAACATCATAAAAAAAAATGATGTTAATCGGGTCTTGATTCGCTTGACGCTGCTG” yielded a binding signal of 1.27 z-score.

“CCGATTAACATCAAGTACATTCCTGATGTTAATCGGGTCTTGATTCGCTTGACGCTGCTG” came in with a binding signal of 2.21 z-score.

Consider “CCGATTAACATCAGGAATGTACATGATGTTAATCGGGTCTTGATTCGCTTGACGCTGCTG”, for which the binding signal is 4.12 z-score.

Consider “CCGATTAACATCACGGAAAATACTGATGTTAATCGGGTCTTGATTCGCTTGACGCTGCTG”, for which the binding signal was found to be 1.21 z-score.

“CCGATTAACATCACTATTGTACATGATGTTAATCGGGTCTTGATTCGCTTGACGCTGCTG” yielded a binding signal of 1.29 z-score.

Sequence “CCGATTAACATCAGTTTTTTCCATGATGTTAATCGGGTCTTGATTCGCTTGACGCTGCTG” gave a binding signal of 1.54 z-score.

The record behind these values is article PMC5700166.
